In all, about 65,000 compounds went through this assay and about 2,100 (3.2%) showed an effect of 50% or more. The median lay at about -52%. The sample as a whole holds a higher share of strong results than the screen did.
Test system: Plasmodium falciparum
Assay: Screen against P. falciparum Asexual Blood Stage (ABS), at 5uM
Assay type: functional, Dd2
Conditions: tested at 5 uM

Structure (SMILES)	INHIBITION
O=S(=O)(N1CCCC1)N1CC[C@H](c2ccccc2)[C@H]2NCCCC[C@H]21	48.5%
CCN(CCO)C[C@@H]1CN(C(=O)c2ccc(C)s2)C[C@@H]1CO	-69.5%
Cc1cnccc1NCCNC1CCSCC1	-40.9%
COCCCNS(=O)(=O)c1ccc(N2CCCCS2(=O)=O)cc1	-76.7%
NC(CC1CCCC1)c1ccccc1 (stereo not drawn)	66.7%
CCCc1noc(CCCC(=O)N2CCCC2c2cnn(C)c2)n1 (stereo not drawn)	-37%
CC(C)c1nc(CN2CCCC2Cn2cncn2)no1 (stereo not drawn)	-59.5%
CNC(=O)CN1CCCC12CCN(C(=O)c1ccoc1)CC2	53.1%
CN1CCC(c2cccc(Cc3ccc(F)cc3)n2)CC1	0.302%
Cc1cc(C(=O)NCc2ccnc(N3CCN(C)CC3)c2)c(C)s1	32.2%
CN(C)C(=O)c1ccc(C2CCCN2C(=O)c2cccc3c2OCC3)s1 (stereo not drawn)	-53.8%
CN(C)c1ncc(CNC(=O)Nc2ccc(C(F)(F)F)cc2)n1C	68.3%
CCOc1ccc(CNC(C)c2cccc(S(=O)(=O)NC)c2)cc1 (stereo not drawn)	47.6%
C[C@@H]1CN(CCC(=O)N(C)Cc2ccccc2)CC[C@@]1(O)C1CCC1	22.8%
COCCN(Cc1sccc1C)C(=O)C1CCCN(C(N)=O)C1 (stereo not drawn)	-75.6%
COCCN1C[C@@H]2[C@@H](OC)CCN(Cc3ccsc3)[C@@H]2C1	66.7%
N#CCCN(C(=O)CN1CCCC1C1CCCCC1)c1ccccc1 (stereo not drawn)	52.2%
O=c1cc(-c2cc(O)cc(CCC3CCCCN3)c2)cc[nH]1 (stereo not drawn)	0.568%
Cc1ccc2c(c1)OCCCC2NCc1nccn1Cc1ccccc1 (stereo not drawn)	-13.4%
COCCN1CCC2(CC1)CC(NC(=O)C(C)C)c1ccccc1O2 (stereo not drawn)	-12.4%
N#Cc1ccnc(NCc2cc3n(n2)CCCN(C(=O)C2CCC2)C3)c1	-89.1%
Cc1cccc(CN2CCC3(CC2)NC(=O)CC3c2ccccc2)n1 (stereo not drawn)	-3.5%
c1cnc(N2CC[C@@H]3O[C@@H](COCc4cccnc4)CC[C@@H]32)nc1	-60.3%
Cc1nc(N2CCCC2)ncc1-c1cc(O)nc(N2CCOCC2)n1	-32.6%
Cc1ccsc1-c1cccc(-c2ccn(CC3CCNC3)n2)c1 (stereo not drawn)	61.7%
Cc1ccc(-c2nnc(CN3CC(n4cc(C)cn4)C3)o2)cc1	-29.5%
Cc1noc(C)c1CN1CCC[C@]2(C[C@@H](Oc3ccccn3)CO2)C1	-61.7%
Cn1cnc(S(=O)(=O)N2CCCc3cc(F)cc(F)c32)c1Cl	-84.8%
